# ± gives the standard deviation of the averaged measurements.
# Tested on: E. coli BW25113 marRABp lux reporter
# Experiment: promoter activity interaction Z-score (Lux/OD deviation from empty-vector control); higher = stronger promoter induction by the compound
# Experimental: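 E. coli BW25113 (wild type or ΔmarA/ΔsoxS/Δrob) carrying pTU175 luxCDABE promoter reporters was grown in LB in 384-well plates at 37°C with each of 94 compounds at 4 two-fold concentrations, in biological duplicates. Luminescence and OD600 were read every 30 min for 12 h and integrated as AUC over 8 h (0-8 h WT, 1-9 h mutants). Lux AUC was divided by OD AUC; the interaction score is the residual of a Huber robust fit of each promoter against the empty-vector control, then Z-transformed per promoter.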
Compound,"promoter activity interaction Z-score (6.9 µg/ml, genetic background: wild type)","promoter activity interaction Z-score (6.9 µg/ml, genetic background: ΔmarA)","promoter activity interaction Z-score (6.9 µg/ml, genetic background: Δrob)","promoter activity interaction Z-score (6.9 µg/ml, genetic background: ΔsoxS)","promoter activity interaction Z-score (13.8 µg/ml, genetic background: wild type)","promoter activity interaction Z-score (13.8 µg/ml, genetic background: ΔmarA)","promoter activity interaction Z-score (13.8 µg/ml, genetic background: Δrob)","promoter activity interaction Z-score (13.8 µg/ml, genetic background: ΔsoxS)","promoter activity interaction Z-score (27.5 µg/ml, genetic background: wild type)","promoter activity interaction Z-score (27.5 µg/ml, genetic background: ΔmarA)","promoter activity interaction Z-score (27.5 µg/ml, genetic background: Δrob)","promoter activity interaction Z-score (27.5 µg/ml, genetic background: ΔsoxS)","promoter activity interaction Z-score (55 µg/ml, genetic background: wild type)","promoter activity interaction Z-score (55 µg/ml, genetic background: ΔmarA)","promoter activity interaction Z-score (55 µg/ml, genetic background: Δrob)","promoter activity interaction Z-score (55 µg/ml, genetic background: ΔsoxS)","promoter activity interaction Z-score (22.7 µg/ml, genetic background: wild type)","promoter activity interaction Z-score (22.7 µg/ml, genetic background: ΔmarA)","promoter activity interaction Z-score (22.7 µg/ml, genetic background: Δrob)","promoter activity interaction Z-score (22.7 µg/ml, genetic background: ΔsoxS)","promoter activity interaction Z-score (45.3 µg/ml, genetic background: wild type)","promoter activity interaction Z-score (45.3 µg/ml, genetic background: ΔmarA)","promoter activity interaction Z-score (45.3 µg/ml, genetic background: Δrob)","promoter activity interaction Z-score (45.3 µg/ml, genetic background: ΔsoxS)","promoter activity interaction Z-score (90.6 µg/ml, genetic background: wild type)","promoter activity interaction Z-score (90.6 µg/ml, genetic background: ΔmarA)","promoter activity interaction Z-score (90.6 µg/ml, genetic background: Δrob)","promoter activity interaction Z-score (90.6 µg/ml, genetic background: ΔsoxS)","promoter activity interaction Z-score (181.2 µg/ml, genetic background: wild type)","promoter activity interaction Z-score (181.2 µg/ml, genetic background: ΔmarA)","promoter activity interaction Z-score (181.2 µg/ml, genetic background: Δrob)","promoter activity interaction Z-score (181.2 µg/ml, genetic background: ΔsoxS)"
CCCC(=O)O [Butyrate],-0.205 ± 0.013,-0.16 ± 0.12,0.206 ± 0.17,0.201 ± 0.094,-0.136 ± 0.0092,0.187 ± 0.35,0.0966 ± 0.16,0.00738 ± 0.051,-0.429 ± 0.012,-0.0336 ± 0.044,0.0375 ± 0.0006,0.0783 ± 0.13,-0.383 ± 0.07,-0.0286 ± 0.24,0.0661 ± 0.17,0.114 ± 0.15,–,–,–,–,–,–,–,–,–,–,–,–,–,–,–,–
C[C@]12CCC(=O)C=C1CC[C@@H]1[C@@H]2[C@@H](O)C[C@@]2(C)[C@H]1CC[C@]2(O)C(=O)CO [Hydrocortisone],–,–,–,–,–,–,–,–,–,–,–,–,–,–,–,–,-0.21 ± 0.0069,-0.342 ± 0.029,-0.0926 ± 0.12,-0.27 ± 0.066,-0.258 ± 0.11,-0.377 ± 0.024,-0.12 ± 0.044,-0.15 ± 0.019,-0.225 ± 0.18,-0.395 ± 0.011,-0.23 ± 0.18,-0.551 ± 0.19,-0.465 ± 0.21,-0.467 ± 0.023,-0.34 ± 0.16,-0.371 ± 0.24

# — the supplement of paper PMC12282887
